Laboratory results from PubChem BioAssay (EPA / NIEHS).
Where “and” joins values, the source holds several entries; their conditions need not be identical. Identical values can stand only once. Records with an inconclusive call do not appear. A structure can be active in one record and inactive in another. Calls of active or inactive are those of the source. Rule for the calls, unless noted: active = hit-call score of the fitted dose curve at least 0.9, where 1 is the maximum; inconclusive = response in the unintended direction; inactive = score below 0.9.

How the values were obtained:
[1] = system: SERPINA7 (gene 6906); assay: CCTE_GLTED_hTBG: CCTE's human Thyroxine-binding Globulin (TBG) Inhibition Assay, Great Lakes Toxicology and Ecology Division (GLTED) Lab (AID 2284343);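 note: active chemicals lower fluorescence versus DMSO baseline by displacing probe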
Method in brief: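 Fluorescence (ex 380/em 475) reports ANSA displaced from human TBG after a 2 h incubation with test chemical, without cells. Loss of signal indicates displacement, with DMSO serving as baseline.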

[2] = VALA_TUBIPS_Antagonist_CellCount: Viability Assessment in the VALA Sciences human iPS-derived Endothelial Tubule Formation (TUBIPS) Antagonism Assay (AID 2284335)
[3] = VALA_TUBIPS_Agonist_CellCount: Viability Assessment in the VALA Sciences human iPS-derived Endothelial Tubule Formation (TUBIPS) Agonism Assay (AID 2284338)
[4] = IUF_NPC1_cytotoxicity_72hr: Cytotoxicity Assessment at 72 hours in the Leibniz Research Institute for Environmental Medicine (IUF) Neural Progenitor Cell Proliferation Assay (NPC1) (AID 2284332);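 note: rising LDH signal means more cytotoxicity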
Method in brief: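 LDH in supernatant, resazurin→resorufin fluorescence (RFU), 72 h exposure, no re-dosing. Cells: primary hNPC spheres, one per well, EGF+FGF medium, 37C/5% CO2, pH 7.2-7.6. Fit: positive direction vs baseline and dynamic range.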

[5] = CCTE_Mundy_HCI_iCellGluta_NOG_NeuronCount: CCTE's Neurite Outgrowth Assay in iCellGluta cells for Neuron Count, Mundy Lab (AID 2284340);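 note: cells fixed about 48 h after compound addition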
Method in brief: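 Neuron count read by automated high-content imaging of Hoechst 33342 and betaIII-tubulin/Alexa Fluor-488 labelling in human iPSC glutamatergic neurons. Activity fitted relative to DMSO.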

[6] = CCTE_Mundy_HCI_iCellGluta_NOG_NeuriteCount: CCTE's Neurite Outgrowth Assay in iCellGluta cells for Neurite Count, Mundy Lab (AID 2284342);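 note: chemical exposure about 48 hours starting 2 hours after plating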
[7] = VALA_MIGHUV1_ScratchOnly_WoundArea: VALA Sciences human Umbilical Vein Endothelial Cell Migration (MIGHUV) Assay, Area of Scratch Wound Inhibited Recovery (AID 2284336)
Method in brief: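 Wound area remaining after 24 h recovery imaged by Hoechst nuclear fluorescence in scratched HUVEC cultures, chemicals added within 30 min of scratching across a 6-point series. Gain of signal fitted against 0.1% DMSO; cytochalasin D positive control.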

[8] = Tanguay_ZF_120hpf_MO24: Oregon State University Tanguay Lab 24 Hour Post-fertilization zebrafish Assay for Mortality (AID 2284389; active = hit-call score of the fitted dose curve at least 0.9, where 1 is the maximum; inactive = score below 0.9)
Method in brief: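 Embryo death at 24 hpf was recorded as present or absent in Tropical 5D zebrafish, dechorionated at 4 hpf and dosed statically from 6 hpf (28C, 0.64% DMSO); 5 uM trimethyltin chloride served as positive control.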

[9] = Tanguay_ZF_120hpf_DP24: Oregon State University Tanguay Lab 24 Hour Post-fertilization zebrafish Assay for Delayed Development (AID 2284390; active = hit-call score of the fitted dose curve at least 0.9, where 1 is the maximum; inactive = score below 0.9)
Method in brief: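 Scored at 24 hpf as a binary present/absent call of delayed development by brightfield, with dead embryos not assessed. Embryos (5D wild type, chorion removed with pronase at 4 hpf) dosed statically from 6 hpf at 28 C in 0.64% DMSO.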

[10] = Tanguay_ZF_120hpf_CRAN: Oregon State University Tanguay Lab 120 Hour Post-fertilization zebrafish Assay for Craniofacial Malformation (AID 2284397; active = hit-call score of the fitted dose curve at least 0.9, where 1 is the maximum; inactive = score below 0.9)
Method in brief: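 Scoring of craniofacial malformation as a binary endpoint was done at 120 hpf by brightfield microscopy and was not done in dead embryos. Exposure was static, starting at 6 hpf, in dechorionated wild-type embryos held singly at 28C with 0.64% DMSO final.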

[11] = Tanguay_ZF_120hpf_AXIS: Oregon State University Tanguay Lab 120 Hour Post-fertilization zebrafish Assay for Axial Malformation (AID 2284398; active = hit-call score of the fitted dose curve at least 0.9, where 1 is the maximum; inactive = score below 0.9)
Method in brief: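 Scoring was binary (present or absent) for body-axis defects, judged by brightfield imaging at 120 hpf in surviving larvae. Exposure was static at 28C from 6 hpf in chorion-free 5D wild-type embryos, with 0.64% DMSO vehicle.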

[12] = Tanguay_ZF_120hpf_MORT: Oregon State University Tanguay Lab 120 Hour Post-fertilization zebrafish Assay for Mortality (AID 2284399; active = hit-call score of the fitted dose curve at least 0.9, where 1 is the maximum; inactive = score below 0.9)
Method in brief: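 Mortality, recorded present/absent via brightfield imaging at 24 and 120 hpf, in 5D zebrafish embryos exposed statically from 6 hpf after pronase chorion removal. Exposure at 28C, 0.64% DMSO vehicle, DMSO baseline.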

[13] = Tanguay_ZF_120hpf_EDEM: Oregon State University Tanguay Lab 120 Hour Post-fertilization zebrafish Assay for Edema Malformation (AID 2284400; active = hit-call score of the fitted dose curve at least 0.9, where 1 is the maximum; inactive = score below 0.9)
Method in brief: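 Edema recorded as a binary endpoint under brightfield at 120 hpf, excluding embryos that died. Exposure was static, sealed, 28C, from 6 hpf in dechorionated wild-type larvae, final DMSO 0.64%, DMSO as baseline.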

[14] = Tanguay_ZF_120hpf_MUSC: Oregon State University Tanguay Lab 120 Hour Post-fertilization zebrafish Assay for Muscle Malformation (AID 2284401; active = hit-call score of the fitted dose curve at least 0.9, where 1 is the maximum; inactive = score below 0.9)
Method in brief: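 Scored as a binary brightfield endpoint at 120 hpf, fitted versus DMSO. Single dechorionated wild-type (Tropical 5D) zebrafish embryos per well, statically exposed at 28C from 6 hpf onward with final DMSO 0.64%.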

[15] = Tanguay_ZF_120hpf_BRN: Oregon State University Tanguay Lab 120 Hour Post-fertilization zebrafish Assay for Brain Region Malformation (AID 2284402; active = hit-call score of the fitted dose curve at least 0.9, where 1 is the maximum; inactive = score below 0.9)
Method in brief: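 Binary brightfield scoring of brain malformation at 120 hpf in 5D wild-type larvae, chorion removed with pronase at 4 hpf. Static exposure began at 6 hpf, 28C, sealed plates, DMSO 0.64% (vol/vol) as vehicle baseline.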

[16] = Tanguay_ZF_120hpf_TCHR: Oregon State University Tanguay Lab 120 Hour Post-fertilization zebrafish Assay for Touch Responsive (AID 2284403; active = hit-call score of the fitted dose curve at least 0.9, where 1 is the maximum; inactive = score below 0.9)
Method in brief: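 Binary touch-response calls are made at 120 hpf in 5D wild-type zebrafish larvae. These larvae were dechorionated with pronase and exposed singly from 6 hpf in sealed, dark plates at 28 °C with 0.64% DMSO final; dead embryos are excluded.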

[17] = Tanguay_ZF_120hpf_ANY: Oregon State University Tanguay Lab 120 Hour Post-fertilization zebrafish Assay for Any Mortality and Malformation (AID 2284404; active = hit-call score of the fitted dose curve at least 0.9, where 1 is the maximum; inactive = score below 0.9)
Method in brief: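 Dechorionated Tropical 5D wild-type embryos, one per well from 6 hpf, static exposure in sealed, dark plates at 28C until 120 hpf, 0.64% DMSO final. Brightfield scoring of mortality and malformations as binary presence/absence, pooling 13 morphology endpoints.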

[18] = CCTE_Deisenroth_H295R-HTRF_384WELL_ESTRADIOL: CCTE's H295R-HTRF Assay Evaluation of Estradiol Concentration, Deisenroth Lab (AID 2284361; active = hit-call score of the fitted dose curve at least 0.9, where 1 is the maximum; inactive = score below 0.9); details: actives raise or lower the signal
Method in brief: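 Estradiol secreted into medium by H295R adrenocortical cells, quantified by HTRF after 48 h dosing over a nine-point 0.001 - 100 uM final range; gain or loss versus DMSO. Parallel ATP-luminescence viability readout; n=5 experiments.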

[19] = CCTE_Deisenroth_H295R-HTRF_384WELL_TESTOSTERONE: CCTE's H295R-HTRF Assay Evaluation of Testosterone Concentration, Deisenroth Lab (AID 2284373; active = hit-call score of the fitted dose curve at least 0.9, where 1 is the maximum; inactive = score below 0.9); details: actives raise or lower the signal
Method in brief: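 Secreted testosterone was quantified by HTRF immunoassay of medium from human adrenocortical H295R cells after 48 h chemical exposure at 0.001–100 uM final. Gain or loss was fitted against DMSO. ATP-based viability was read on matched wells, five experimental replicates.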

[20] = CCTE_Deisenroth_H295R-HTRF_384WELL_CTOX: Cytotoxicity Assessment in CCTE's H295R-HTRF Assay, Deisenroth Lab (AID 2284380)
Method in brief: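 Luminescent ATP viability readout (CellTiter-Glo 2.0), multiplexed on plates used for hormone sampling, after 48 h chemical exposure. Human H295R cells; final concentrations 0.001–100 uM in nine steps, technical triplicates, five experiments; DMSO baseline.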

## CC(C)OC(=O)Nc1cccc(Cl)c1
[1]
  AC50: 34.7 µM (active)

## O=C(O)CCCOc1ccc(Cl)cc1Cl
[1]
  AC50: 20.7 µM (active)

## Oc1cc(Cl)ccc1Oc1ccc(Cl)cc1Cl
[2]
  AC50: 0.00562 µM (active)
[3]
  AC50: 7.53 µM (active)
[1]
  AC50: 0.154 µM (active)

## CC1(c2ccc(Oc3ccccc3)cc2)OC(=O)N(Nc2ccccc2)C1=O (stereo unspecified)
[4]
  outcome: inactive
[5]
  AC50: 50 µM (active)
[6]
  outcome: inactive

## CCC(C)(C)C(=O)OC1=C(c2ccc(Cl)cc2Cl)C(=O)OC12CCCCC2
[4]
  outcome: inactive
[5]
  outcome: inactive
[6]
  outcome: inactive

## O=S(=O)(O)C(F)(F)C(F)(F)C(F)(F)C(F)(F)C(F)(F)C(F)(F)C(F)(F)C(F)(F)F
[4]
  AC50: 3.31 µM (active)
  outcome: inactive
[2]
  outcome: inactive
[7]
  outcome: inactive
[3]
  outcome: inactive
[5]
  outcome: inactive
[6]
  outcome: inactive
[8]
  outcome: inactive
[9]
  outcome: inactive
[10]
  AC50: 32.7 µM (active) and 91 µM (active)
[11]
  AC50: 37.8 µM (active)
  outcome: inactive
[12]
  AC50: 22.5 µM (active)
  outcome: inactive
[13]
  AC50: 32.7 µM (active) and 35.6 µM (active)
[14]
  outcome: inactive
[15]
  AC50: 46 µM (active)
  outcome: inactive
[16]
  AC50: 51.8 µM (active)
  outcome: inactive
[17]
  AC50: 32.7 µM (active) and 16.7 µM (active)

## CCCN(CCOc1c(Cl)cc(Cl)cc1Cl)C(=O)n1ccnc1
[18]
  AC50: 0.00173 µM (active)
[19]
  AC50: 0.322 µM (active)
[20]
  outcome: inactive

## CC(C)N(C(=O)COc1nnc(C(F)(F)F)s1)c1ccc(F)cc1
[4]
  outcome: inactive
[5]
  outcome: inactive
[6]
  outcome: inactive

## CCC(C)Nc1c([N+](=O)[O-])cc(C(C)(C)C)cc1[N+](=O)[O-] (stereo unspecified)
[1]
  AC50: 22.3 µM (active)

## C#CCN1C(=O)COc2cc(F)c(N3C(=O)C4=C(CCCC4)C3=O)cc21
[1]
  AC50: 8.38 µM (active)

## COP(=S)(OC)Oc1ccc(SC)c(C)c1
[1]
  AC50: 12 µM (active)

## Oc1ccc(Cl)cc1Cc1ccccc1
[1]
  AC50: 1.07 µM (active)

## CC(C)(C)C(O)/C(=C\c1ccc(Cl)cc1Cl)n1cncn1 (stereo unspecified)
[1]
  AC50: 30.8 µM (active)

## CC(C)(C)C(O)C(Oc1ccc(Cl)cc1)n1cncn1 (stereo unspecified)
[18]
  outcome: inactive
[19]
  outcome: inactive
[20]
  outcome: inactive
